Source: PubChem BioAssay (NCATS)
Inconclusive results are not listed. A number with no mark means an inactive call. Calls of active or inactive are those of the source. Calls come from the whole dose curve; as a rule, active = well fitted inhibition curve with a large enough effect; inconclusive = small, poorly fitted or top-dose-only effect; inactive = no such curve, though single readings can be large or run the other way.

molecular target: Muscarinic acetylcholine receptor M1 (Rattus norvegicus) (UniProt P08482); assay: qHTS Assay for Antagonists of Acetylcholine Muscarinic M1 Receptor: Measurement of IP-One Response (AID 944); conditions: CHO-M1 cells, IP-One HTRF, antagonist mode; series mostly up to 46.1 µM; activity change, negative = inhibition: at the top concentration; note: nearly all actives have a fitted effect of over 75% in size
Sequence (P08482 whole entry, looked up): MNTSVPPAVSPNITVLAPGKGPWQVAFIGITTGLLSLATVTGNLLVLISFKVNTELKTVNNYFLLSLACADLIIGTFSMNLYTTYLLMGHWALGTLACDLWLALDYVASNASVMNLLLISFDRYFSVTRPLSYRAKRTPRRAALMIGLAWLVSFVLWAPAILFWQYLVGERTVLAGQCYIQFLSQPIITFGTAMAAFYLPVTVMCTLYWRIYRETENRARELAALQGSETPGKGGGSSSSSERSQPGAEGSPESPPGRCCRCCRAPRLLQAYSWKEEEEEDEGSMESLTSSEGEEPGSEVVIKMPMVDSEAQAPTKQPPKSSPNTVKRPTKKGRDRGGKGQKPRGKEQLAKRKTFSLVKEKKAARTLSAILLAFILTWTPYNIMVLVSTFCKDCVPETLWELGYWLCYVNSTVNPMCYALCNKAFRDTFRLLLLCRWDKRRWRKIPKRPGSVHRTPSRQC
Source text: NIH Molecular Libraries Screening Centers Network [MLSCN]
NIH Chemical Genomics Center [NCGC]
Acetylcholine muscarinic M1 receptor is a G-protein coupled receptor (GPCR) coupling to the Gq G protein. It is mainly expressed in brain and functionally related to the learning and memory processes. The agonists of this receptor have the potential for the treatment of Alzheimer's disease and cognitive impairments associated with Schizophrenia.
Upon an activation of the M1 receptor, phosholipase C (PLC) is activated to produce inositol 1,4,5-trisphosphate (IP3) and diacyl glycerol (DAG). The IP3 is very rapidly hydrolyzed to IP2, IP1 and then inositol by a series of enzymes and Ca2+ is quickly pumped back into ER by the calcium pump on the ER membrane, which effectively switches off the IP3 and Ca2+ signaling. For compound screen, the changes in intracellular free Ca2+ concentration can be measured by the fluorescence calcium dye such as Fura-2, Fluo-3 and Fluo-4 with a fluorescence kinetic plate reader. IP1 or total IPs including IP1, IP2 and IP3 are usually measured as an alternative method for assessing the function of Gq-coupled GPCRs. We have applied a time-resolved fluorescence based (TR-FRET) IP1 assay in which an IP1 specific antibody is used to detect the labeled IP1 tracer. When the cell lysate contains the elevated IP1, the TR-FRET between the labeled antibody and IP1 tracer is disrupted resulting in a reduction in the total signal. Since the TR-FRET is used, a homogenous assay with out cell wash and medium change is possible which also can be miniaturized into the high density format for HTS.
We have obtained a M1-CHO cell line transfected with rat acetylcholine M1 receptor and optimized this IP-One assay with this cell line for compound screening as a counter-screen assay for other Gq-coupled GPCRs.
NCGC Assay Protocol Summary:
The CHO-M1 (CHO-M1) cell line transfected with the rat acetylcholine muscarinic M1 receptor was obtained from American Type Culture Collection (ATCC). The cells were maintained in call culture flasks with F12 Kaighn's media (Invitrogen) supplemented with 10 % FBS, 100 units/ml penicillin, 100 ug/ml streptomycin and 250 ug/ml geneticin (Invitrogen) at 37C, 5 % CO2 in a humidified atmosphere. At 90-95 % confluence, the cells were then detached in 15 ml 0.25 % trypsin by 3 minutes incubation at 37C and centrifuged at 1000 RPM to remove the trypsin solution. The resulting cell pellet was resuspended in the cell freezing media containing 10 % DMSO (Invitrogen) at a density of 4 x 10^7 cells/ml. The aliquots of cells at 0.5 - 1 ml per vial were frozen down slowly at 1 degree C/min using a Cryo 1 degree C freezing container in the presence of isopropanol (Nalgene Nunc, Rochster, NY) overnight in a -80C freezer. The frozen cells were then transferred to liquid nitrogen for the storage up to one year.
The resuspended frozen cells were plated at 3 ul/well with 2000 cells in the black, tissue culture treated, clear bottom 1536-well plates. The cells were cultured at 37C, 5 % CO2 for overnight to allow the cells recovering from the frozen state. 20 nl/well of compound in DMSO solution was added to the assay plate and incubated for 10 min. Carbachol was prepared in stimulation buffer (10mM Hepes, 1mM CaCl2, 0.5 mM MgCl2, 4.2 mM KCl, 146 mM NaCl, 5.5 mM glucose 50mM LiCl 50mM pH7.4) which was added to the assay plate at 1 ul/well. After an incubation with carbachol at 37C, 5 % CO2 for 30 min, all the wells in the assay plate were added with 1 ul/well of d2 conjugated IP1 (d2-IP1) and 1 ul/well of Eu+ cryptate conjugated anti-IP1 antibody (Eu+-Ab), both from the IP-One kit (Cisbio USA., Inc.). After 10 min incubation at the room temperature, the assay plates were measured in the HTRF detection mode in ViewLux plate reader (Ex=337 nm. Em(1)=620 and Em(2)=665 nm)
1536-well assay protocol:
(1) 4 ul/well containing 2000 M1-CHO cells in 1536 tissue culture treated white plate
(3) Add 23 nl compound diluted in DMSO
[…]
Potency is the fitted concentration of half-maximal effect.

In order of rising “activity change, negative = inhibition” value:
1. S=C(Nc1ccccc1)Nc1nccs1  -54.8%
2. COC(=O)c1c(-c2cc(OC)c(OC)c(OC)c2)c2ccnc(OCc3ncccn3)c2c(=O)n1Cc1ccnc(C)c1  -52.7%
3. COc1cc2nc(N3CCN(C(=O)[C@H]4CCCO4)CC3)nc(N)c2cc1OC  -49.4%
4. C[C@@](N)(C(=O)O)c1ccc(C(=O)O)cc1  -47%
5. Cc1cccc([C@@H]2CN(C)CCc3c2cc(O)c(O)c3Cl)c1  -43.4%
6. CCCCOc1cc(C[C@@H]2CNC(=O)N2)ccc1OC  -42.8%
7. CC(N)=NCc1cccc(CN)c1  -41.4%
8. CC(C)=CCC/C(C)=C/CC/C(C)=C/CSc1ccccc1C(=O)O  -41.4%
9. COc1ccccc1NC(=O)Nc1nc(-c2cccnc2)nc2ccccc12  -41.1%
10. O=Nc1c(-c2c(O)[nH]c3ccccc23)[nH]c2ccccc12  -39.9%
11. CC(C)NC[C@@H](O)COc1ccc(CCOCC2CC2)cc1  -39.8%
12. CC(C)NC[C@H](O)c1ccc(NS(C)(=O)=O)cc1  -39%
13. Cc1cccc(/C=C\c2ccccc2)n1  -38.9%
14. CO[C@]1(C2=NCCN2)COc2ccccc2O1  -37.6%
15. CCn1ccnc1C[C@@H]1COc2ccccc2O1  -36.9%
16. N[C@]1(C(=O)O)CCc2cc(C(=O)O)ccc21  -36.8%
17. S=C(S)O[C@@H]1C[C@@H]2C[C@H]1[C@@H]1CCC[C@H]21  -36.5%
18. C=C[C@H](N)CCC(=O)O  -34.6%
19. Cc1cccc(C)c1NC(=O)C[N+](C)(C)C  -34.1%
20. C[C@H](N=C(NC#N)Nc1ccncc1)C(C)(C)C  -32.6%
21. CN1CCN(CCC=C2c3ccccc3Sc3ccc(S(=O)(=O)N(C)C)cc32)CC1  -31.1%
22. O=C1N=C(O)CN1/N=C\c1ccc(-c2ccc([N+](=O)[O-])cc2)o1  -29.4%
23. N[C@@H]1CCN(O)C1=O  -26.1%
24. C=CCN1CCc2cc(O)c(O)cc2[C@H](c2ccccc2)C1  -26%
25. CN(C)CCCCSC(=N)N  -24%
26. Fc1cccc(/C=N\N=C/c2cccc(F)c2)c1  -23.1%
27. C[N+](C)(C)CCC(=O)c1cccc2ccccc12  -21.8%
28. CC(N)=NCCC[C@H](N)C(=O)O  -16.4%
29. COc1ccccc1N1CCN(C[C@@H](O)COc2cccc3ccccc23)CC1  -13.3%
30. NC[C@](O)(CS(=O)(=O)O)c1ccc(Cl)cc1  -12.6%
31. CC(C)(C)NC[C@H](O)COc1cccc2[nH]c(=O)[nH]c12  -12.4%
32. Cn1cnc2c(NC3CCCC3)ncnc21  -7.12%
33. NC(N)=NN=Cc1c(Cl)cccc1Cl  -5.06%
34. NCCNS(=O)(=O)c1cccc2cnccc12  -2.72%
35. O=C(O)[C@H]1CCCNC1  0.321%
36. C[C@]12CC3CC(N)(C1)C[C@@](C)(C3)C2  7.28%

In the case of `C1CCC(N=C(NC23CC4CC(CC(C4)C2)C3)N2CCOCC2)CC1`, the Potency was 17.8 µM (active).
In the case of `CSc1ccc2c(c1)[C@H](N1CCN(C)CC1)Cc1ccccc1S2`, the Potency was 5.62 µM (active).
For `COc1cccc(OC)c1OCCNC[C@@H]1COc2ccccc2O1`, the Potency was 17.8 µM (active).
In the case of `C[C@@H]([C@H](O)c1ccc(O)cc1)N1CCC(Cc2ccccc2)CC1`, the Potency was 7.94 µM (active).
